Screening data as filed in PubChem.
Rows were chosen to be rich in hits. Some 3.1% of all compounds tested hit in one or more screens of this group.
PPC-1+TRAIL kill: kills PPC-1 cancer cells in the presence of TRAIL; PPC-1 cells + TRAIL, ATPLite viability luminescence; cell killing (% activity), % at 4 µM or 5 µM; 220,000 compounds, 0.41% hits; AID 1443;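 active means cell killing above 50% in the first pass at 4 µM, then a duplicate retest at 5 µM averaging 50% or more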;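 further: plate controls were cells with TRAIL plus DMSO for no effect and medium-only wells lacking cells for full effect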
CF NFkB inh: cystic fibrosis NF-kB activation inhibition. 360,000 compounds, 0.86% hits. KKLEB NF-kB-GFP reporter, PAF-induced, GFP fluorescence overnight. AID 588850. inhibition, % at 5 µM;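 active means at least 50% inhibition at 5 µM, scaled per plate between neutral and stimulator controls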;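 further: PAF is a Pseudomonas aeruginosa culture filtrate used as stimulus; plate controls were PAF-stimulated DMSO wells for no effect and unstimulated DMSO wells for full effect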
HIF-2a block: HIF-2a inhibition; 786-0 RCC cells HIF-2a reporter, luciferase luminescence, overnight; inhibition, % at 18.8 µM; 360,000 compounds, 0.72% hits; AID 624352;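 active means inhibition of the luminescence signal of 40% or more relative to plate controls, in a single-dose primary screen at 18.75 µM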
TRAIL sens C8: sensitizes caspase-8 expressing cells to TRAIL; NB7+C8 cells + TRAIL, ATPlite viability luminescence; inhibition (viability loss, TRAIL sensitization), % at 10 µM; 360,000 compounds, 1% hits;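 active means compounds causing at least 50% loss of cell viability in the single-dose screen, relative to plate controls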
KKLEB tox: counter-screen for CF NF-kB inhibitors: cytotoxicity; AID 602141; KKLEB CF airway cells viability, ATPlite luminescence, overnight; active compounds read low; cells stimulated with P. aeruginosa culture filtrate; 360,000 compounds, 0.36% hits; activity change (cytotoxicity), % at 5 µM;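 active means corrected activity change at or below -50% at 5 µM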
Peg3 promoter: reduces Peg3 promoter-driven luciferase expression in HeLa; HeLa PEG-Prom luciferase reporter, luminescence, overnight; inhibition, % at 20 µM; 360,000 compounds, 1.7% hits;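 active means inhibition of at least 50% at 20 µM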
An asterisk follows results filed as active.

Screening CCCC(=O)Nc1nnc(S(=O)(=O)N(CC)c2ccc(OC)cc2)s1 returned CF NFkB inh 1.9, HIF-2a block 7.2, TRAIL sens C8 4.3, KKLEB tox 1.1 and Peg3 promoter 19.5.
`CC(CC(=O)N(CCC1=CCCCC1)c1c(N)n(Cc2ccccc2)c(=O)[nH]c1=O)c1ccccc1` (stereo not drawn) gave CF NFkB inh -11.8, HIF-2a block -6.2, TRAIL sens C8 31.0, KKLEB tox 4.7 and Peg3 promoter 87.1*.
Screening COC(=O)c1cccc(-c2ccc(/C=N/N3C(=O)C4C5C=CC(C6CC56)C4C3=O)o2)c1 (stereo not drawn) returned PPC-1+TRAIL kill 9.4, CF NFkB inh -4.5, HIF-2a block -20.4, TRAIL sens C8 -3.1, KKLEB tox -0.5 and Peg3 promoter -3.9.
Screening O=C1CCCC2=C1C1(CCCC1)N=C(Nc1nc3cc(-c4ccccc4)ccc3o1)N2 returned CF NFkB inh 35.4, HIF-2a block -81.3, TRAIL sens C8 31.6, KKLEB tox -13.0 and Peg3 promoter -10.4.
Screening COc1ccccc1NC(=O)Nc1nc(CC(=O)N2CCN(c3ccccc3F)CC2)cs1 returned CF NFkB inh -23.2, HIF-2a block -18.5, TRAIL sens C8 16.3, KKLEB tox 5.2 and Peg3 promoter 52.4*.
For Cc1ccccc1NC(=S)Nc1cccc2cnccc12 the results were PPC-1+TRAIL kill 22.6, CF NFkB inh 1.0, HIF-2a block -99.6, TRAIL sens C8 2.8, KKLEB tox -22.6 and Peg3 promoter -50.2.
Screening CCNc1nc(NCC)n2c(SC(C(=O)Nc3cc(Cl)cc(Cl)c3)c3ccccc3)nnc2n1 (stereo not drawn) returned PPC-1+TRAIL kill 20.8, CF NFkB inh 35.1, HIF-2a block 20.3, TRAIL sens C8 -5.5, KKLEB tox -29.7 and Peg3 promoter 76.5*.
CC/C(=N/Nc1cccc(C)c1)c1cnnc(SC)n1 was read as PPC-1+TRAIL kill 14.4, CF NFkB inh 55.3*, HIF-2a block 8.6, TRAIL sens C8 8.9, KKLEB tox -51.5* and Peg3 promoter 36.8.
`CCC(C)Nc1ccc(NC(C)CC)cc1` (stereo not drawn) gave CF NFkB inh 59.9*, HIF-2a block 19.2, TRAIL sens C8 76.8*, KKLEB tox -36.9 and Peg3 promoter 65.4*.
Cc1cccc(N2C(=O)C(Oc3ccc(Cl)cc3Cl)C2C=O)c1C (stereo not drawn) was read as PPC-1+TRAIL kill -3.0, CF NFkB inh 22.4, HIF-2a block -44.2, TRAIL sens C8 12.2, KKLEB tox -45.0 and Peg3 promoter 68.8*.
`O=C(CC1C(=O)NCCN1Cc1cccc(C(F)(F)F)c1)NC1CCCCCC1` (stereo not drawn) gave CF NFkB inh -5.2, HIF-2a block -21.4, TRAIL sens C8 0.4, KKLEB tox 9.8 and Peg3 promoter 0.6.
`COc1cccc2c1C(=O)c1c(O)c3c(c(O)c1C2=O)CC(O)(C(=O)CO)CC3OC1CC(N(C)C)C(O)C(C)O1` (stereo not drawn) gave CF NFkB inh 76.4*, HIF-2a block 37.7, TRAIL sens C8 49.1, KKLEB tox -37.1 and Peg3 promoter 92.7*.
Screening O=S(=O)(c1ccc(NC(=S)Nc2ccccc2)cc1)N1CCOCC1 returned PPC-1+TRAIL kill 4.8, CF NFkB inh 1.9, HIF-2a block -9.2, TRAIL sens C8 -2.2, KKLEB tox -8.1 and Peg3 promoter 12.5.
Screening Cc1csc(SCC(=O)Nc2cccc3nsnc23)n1 returned PPC-1+TRAIL kill -10.1, CF NFkB inh 64.4*, HIF-2a block -86.0, TRAIL sens C8 -5.2, KKLEB tox -5.8 and Peg3 promoter -75.3.
For O=c1[nH][nH]c(=O)c(Cl)c1Cl the results were CF NFkB inh 12.6, HIF-2a block -6.2, TRAIL sens C8 1.9, KKLEB tox -1.4 and Peg3 promoter -3.0.
`COc1cc2cnc(-c3ccccc3)c(-c3ccc(C(F)(F)F)cc3)c2cc1OC` gave CF NFkB inh 19.2, HIF-2a block -57.5, TRAIL sens C8 5.6, KKLEB tox 0.7 and Peg3 promoter 63.6*.
